Only some compounds are listed: those with a hit (about 7.6% of all), similar ones and a draw of the others.
ERK AVP inh = vasopressin-driven ERK pathway inhibition; AID 995; HEK293-V1b, vasopressin-stimulated pERK AlphaScreen; Potency, µM (top dose mostly 57.5 µM), inactives show top-dose activity, negative = inhibition, most hits filed as inhibitors; actives 0.99% (n = 72,000); note: % is set by controls: 0 for no effect and ±100 for the full control effect; nearly all actives have a fitted effect of over 55% in size
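HEK293 cells stably expressing V1b receptor, preincubated 30 min at 37 °C with compound, then stimulated 5 min with 25 nM vasopressin. Phospho-ERK by AlphaScreen SureFire after 5 h RT; normalized to DMSO and vasopressin; AC50 by Hill fit.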
CRE Fsk mod = modulators of forskolin-stimulated CRE signaling in CHO cells | CHO CRE-bla reporter (cAMP response element driving beta-lactamase), forskolin EC10, beta-lactamase ratio | Potency, µM (highest dose often 38.2 µM), without a hit: top-dose activity change, negative = inhibition, most hits filed as activators | actives 2.5% (n = 71,000) | AID 662; active = well fitted activation curve with a large enough effect in the signal ratio, with a control signal flat, not every such curve was filed as active; inconclusive = small, poorly fitted or top-dose-only effect, or effect the other way, or a change in a side signal; the % refers to the signal ratio; note: % of control where 0% means no effect
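Using CellSensor CRE-bla CHO cells in Opti-MEM with 0.5% dialyzed FBS, compounds were titrated with EC10 NKH 477 for 3 h at 37 °C. CCF4 ratio (460/530 nm) gave %Activity; AC50 derived.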
Tau filament bind = tau filament binding | AID 596 | Potency, µM (highest dose often 57.1 µM), inactives show top-dose activity change, negative = inhibition | P10636 | recombinant tau filaments, thioflavin S fluorescence, 15 h; filaments grown with octadecylsulfate alongside compound | actives 2% (n = 71,000);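 note: % is set by controls: 0 for no effect and ±100 for the full control effect; actives lower thioflavin S fluorescence by blocking filaments or displacing dye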
Target sequence (P10636 whole entry, looked up): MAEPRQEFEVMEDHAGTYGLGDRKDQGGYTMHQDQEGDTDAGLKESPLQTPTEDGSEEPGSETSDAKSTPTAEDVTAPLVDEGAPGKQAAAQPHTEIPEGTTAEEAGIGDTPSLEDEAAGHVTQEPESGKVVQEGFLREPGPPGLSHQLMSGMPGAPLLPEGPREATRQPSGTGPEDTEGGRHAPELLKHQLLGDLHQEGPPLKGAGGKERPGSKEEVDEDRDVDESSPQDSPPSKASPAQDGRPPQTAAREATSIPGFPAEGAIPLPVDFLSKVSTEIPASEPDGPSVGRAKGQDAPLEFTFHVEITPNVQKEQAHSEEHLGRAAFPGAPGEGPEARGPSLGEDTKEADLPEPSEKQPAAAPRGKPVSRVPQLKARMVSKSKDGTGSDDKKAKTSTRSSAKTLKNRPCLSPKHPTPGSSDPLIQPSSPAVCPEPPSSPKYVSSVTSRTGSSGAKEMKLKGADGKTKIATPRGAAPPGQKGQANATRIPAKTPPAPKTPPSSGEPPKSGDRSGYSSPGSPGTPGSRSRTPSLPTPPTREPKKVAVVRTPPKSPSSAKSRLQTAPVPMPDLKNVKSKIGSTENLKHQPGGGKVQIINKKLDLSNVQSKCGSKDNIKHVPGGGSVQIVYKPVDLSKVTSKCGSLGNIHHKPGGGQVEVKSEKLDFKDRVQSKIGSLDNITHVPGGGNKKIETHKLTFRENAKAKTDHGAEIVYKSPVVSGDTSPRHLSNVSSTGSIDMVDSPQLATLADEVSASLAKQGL
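Read-out: ThS fluorescence, 450 nm excitation/510 nm emission; lower signal marks blocked filament formation or displaced dye. Tau at 1 uM with 30 uM ODS, 10 uM ThS, 5 mM DTT, 100 mM NaCl, 10 mM HEPES pH 7.4; 15 h, 37 C.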
TSHR ag = activates the human thyroid stimulating hormone receptor; P16473; HEK293-CNG-TSHR cells (CNG channel as cAMP sensor), membrane potential dye, cAMP; Potency, µM (titrated, usually from 57.1 µM), for the others: at the highest dose activation, usual class: activators; actives 0.48% (n = 73,000); AID 926; active = well fitted activation curve with a large enough effect in the main read-out, with a control signal flat, not every such curve was filed as active; inconclusive = small, poorly fitted or top-dose-only effect, or a change in a side signal; inactive = no such curve, though single readings can be large or run the other way; % of control where 0% means no effect;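 note: the control signal comes from parental cells without the receptor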
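HEK 293 cells stably expressing TSHR and a modified CNG channel, with CNG-only parental cells as counterscreen, were preloaded 60 min at room temperature with membrane potential dye containing 100 uM RO 20-1724. Compound exposure was 30 min, and depolarization was read as fluorescence at 590 nm.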
HEK293 cAMP ctrl = counter-screen for TSHR agonists: cAMP increase in parental HEK293 | parental HEK293 CNG cAMP sensor, membrane potential fluorescence | actives 2.5% (n = 73,000) | Potency, µM (top dose mostly 57.1 µM), inactives show at the top dose activation, usual class: activators; note: % of control where 0% means no effect; nearly all actives have a fitted effect of over 55% in size
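Parental HEK 293 cells stably expressing a modified CNG channel (no TSHR) report cAMP rise as membrane depolarization. Membrane potential dye with 100 uM RO 20-1724 was loaded for 60 min at room temperature, then compound added for 30 min; fluorescence read at 590 nm.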
* marks the source's active call; other numbers are inactive results; i = inactive; ? = inconclusive; . = no result given; [ ] = remark or other dose. Unless noted, calls come from the whole dose curve; as a rule, active = well fitted curve in the direction sought with a large enough effect; inconclusive = small, poorly fitted or top-dose-only effect, or another doubt; inactive = no such curve, though single readings can be large; an effect the other way counts as inactive or inconclusive. Potency is the fitted concentration of half-maximal effect.

SMILES	ERK AVP inh	CRE Fsk mod	Tau filament bind	TSHR ag	HEK293 cAMP ctrl
Cc1ccccc1OCCCC(=O)Nc1ccc(N2CCOCC2)cc1	-20%	?	3.2µM*	15%[11.4 µM]	22%[11.4 µM]
NC(N)=N[C@H](CCC(=O)O)C(=O)O	-3%	6%	16%	-33%	5%
CCCCCOC(=O)c1cc(=O)[nH]c2ccccc12	32%	?	10µM*	?	?
COC(=O)C/C=C\[C@@H](C)[C@@H](/C=N\OC[C@@H](O)COCc1ccco1)NS(=O)(=O)c1ccc(C)cc1	-3%[11.5 µM]	.	.	-5%[11.4 µM]	-5%[11.4 µM]
CCNc1ncc2ncc(=O)n(C)c2n1	-12%	?	-2%	-4%	9%
COc1ccc(-n2nc(C(=O)Nc3ccc4c(c3)OCO4)c3ccccc3c2=O)cc1	3%	?	-4%	?	16µM*
O=C(O)CCc1c2ccc(=O)c(O)c-2oc2c(O)c(O)ccc12	-22%[11.5 µM]	-6%[7.6 µM]	3.2µM*	-4%[11.4 µM]	2%[11.4 µM]
CCOC(=O)c1sc(NC(=O)CSc2nnc(-c3ccco3)n2CC)c(C(=O)OCC)c1C	9%	6%	94%	?	?
COc1ccc(Oc2ncc3ncc(=O)n(Cc4ccc(F)cc4)c3n2)cc1	?	?	-24%	?	?
CCOC(=O)c1c(NC(=O)CSc2n[nH]c(-c3ccco3)n2)sc(C)c1C	-30%	0.063µM*	128%	30%	14%
CCn1c2ccccc2c2nnc(SCC(=O)c3ccccc3)nc21	20µM*	3.2µM*	95%	12%	6%
Fc1cc2nc(-c3ccncc3)[nH]c2cc1F	2%	?	1%	0%	1%
O=C(CN1C(=O)COc2ccccc21)N(Cc1cccnc1)Cc1cccc(F)c1	-26%	-8%	-1%	?	16µM*
CN1CCc2c(sc3c2C(=O)NC(c2cccc(OC(=O)c4cccs4)c2)N3)C1 (stereo not given)	9%	?	i	5%	22%
CCOCCCn1c(=NC(C)=O)c(C(=O)OCC)cc2c(=O)n3ccccc3nc21	-20%	13µM*	-19%	-14%	-7%
Cc1ccc(S(=O)(=O)Nc2nc3ccccc3nc2NCc2ccco2)cc1	-16%	?	112%	?	?
CCCn1c(SCC(=O)N2CCN(c3ccccc3)CC2)nc2ccccc2c1=O	0%	?	22%	5µM*	27%
COc1ccc(C(=O)N2CCCc3ccccc32)cc1	-18%	-5%	-6%	?	?
COC(=O)c1sccc1NC(=O)c1ccoc1C	-4%	10µM*	4%	21%	30%
COc1ccc(Br)cc1C1NC(=O)c2c(sc3c2CCN(C)C3)N1 (stereo not given)	-3%	13µM*	i	0%	-3%
COCCn1c(SC(C)C(=O)Nc2ccc3c(c2)OCCO3)nc2ccccc2c1=O (stereo not given)	-6%	13µM*	-4%	?	?
CN1CCc2c(sc3c2C(=O)NC(c2ccco2)N3)C1 (stereo not given)	?	13µM*	i	-2%	1%
COCCn1c(C)nc2oc3ccc(Br)cc3c(=O)c2c1=O	4%	?	16µM*	-16%	-6%
CCOC(=O)c1ccc(NC(=O)c2nn(CC)cc2Br)cc1	-21%	4%	20%	7%	3%
O=C(Nc1c2c(nn1-c1ccc(F)cc1)CS(=O)(=O)C2)C12CC3CC(CC(C3)C1)C2	-4%	-6%	-9%	?	16µM*
SMILES	ERK AVP inh	CRE Fsk mod	Tau filament bind	TSHR ag	HEK293 cAMP ctrl
CC1CCc2cc(F)ccc2N1C(=O)c1ccc2c(c1)OCO2 (stereo not given)	4%	-6%	-6%	25µM*	25%
CC(C)OCCCNC(=O)c1c(N)n(/N=C/c2ccccn2)c2nc3ccccc3nc12	-19%	2.5µM*	-2%	?	10µM*
CCCCNC(=O)COC(=O)c1cc2c(C)nn(-c3ccccc3)c2s1	-11%	5µM*	56%	?	?
CCCCCCCCN[C@@H](C)[C@H](O)c1ccc(SC(C)C)cc1	-4%[25.7 µM]	-22%[17.1 µM]	-2%[25.6 µM]	?	?
CCCCCCc1ccc(-c2ccc(C#N)cc2)cc1	30%	13%	6%	?	?
C#CCCCO/N=C1/C[C@@H](O)[C@@H](O)[C@@H]2[C@@H]3C(=O)N(CCC(=O)OCC)C(=O)[C@H]3CC[C@H]12	16%[11.5 µM]	.	.	-5%[11.4 µM]	2%[11.4 µM]
Cc1nc2ccccc2c2oc(C(=O)NCCN3CCN(C)CC3)cc12	-26%	?	10%	1%	0%
CCCC(=O)c1ccc(N2CCN(C(=O)c3ccccc3Br)CC2)c(F)c1	25µM*	?	53%	?	?
CCOCCOC(=O)C1=C(C)Nc2ccc(C)cc2S1	0%	?	13µM*	-16%	-6%[2.29 µM]
CN(Cc1ccco1)c1ncnc2ccc(-c3cccnc3)cc12	?	?	-1%	2%	12%
Cc1ccc(C(=O)Nc2ccccc2N2CCOCC2)c(C)c1	.	.	.	1%	7%
COC(=O)c1ccc(CSc2nc3c(c(=O)n2-c2ccc(F)cc2)SCC3)o1	?	?	-2%	3.2µM*	26%
CCCCCSc1nnc2c(n1)OC(C)N(C(C)=O)c1ccccc1-2 (stereo not given)	-7%	-9%	25µM*	-11%	0%
CN1CCCC[C@@H]1CCN1c2ccccc2Sc2ccc(S(C)=O)cc21 (stereo not given in full)	-10%[11.5 µM]	?	4%[11.4 µM]	?	?
COC(=O)c1cccc(NC(=O)c2cc3sccc3n2C)c1	5%	13%	-8%	?	13µM*
CCOC(=O)CSc1nc2sc3c(c2c(=O)n1CC)CC(C)(C)OC3	?	?	22%	7%	6%
Cc1cc(OCC(=O)Nc2ccc3c(c2)OCCO3)ccc1Cl	?	0%	14%	?	0.25µM*
CO/N=C(\C(=O)N[C@@H]1C(=O)N2C(C(=O)O)=C(CSc3nc(=O)c(O)nn3C)CS[C@@H]12)c1csc(N)n1	2%	5%	5%	2%	-8%
Cc1ccc2c(c1)c(C)c(C)n2CC(O)Cn1nc(C)c(Br)c1C (stereo not given)	-17%	2µM*	48%	?	?

Screening results as filed in PubChem BioAssay.
